# An excerpt weighted towards active compounds, which were near 4.1% of everything screened.
# TIM10 inh: growth inhibitors of isogenic TIM10 control yeast, primary screen, counter-screen for tim10-1 yeast inhibitor project, luminescence, uHTS | S. cerevisiae TIM10 strain growth, BacTiter-Glo luminescence, 24 h | inhibition, % at 10 µM | 330,000 compounds, 1.4% hits | AID 463195, 2010;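 active = inhibition of 40% or more at the single tested concentration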;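 note: wild-type TIM10 isogenic control strain grown at permissive 25 °C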
# NLRP3 yeast inh: NALP3 inflammasome inhibitors in reconstituted yeast, primary screen, luminescence, uHTS. Yeast reconstituted NLRP3/ASC/caspase-1, beta-gal luminescence, 24 h. AID 2825, 2010. 330,000 compounds, 0.39% hits. inhibition, % at 10 µM;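 active = inhibition of 50% or more; inactive = inhibition below 50%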;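 note: plate controls were induced DMSO wells for no effect and uninduced yeast grown without galactose for full effect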
# NALP1 yeast inh: NALP1 inflammasome inhibitors in reconstituted yeast, colorimetric, S. cerevisiae, triplicate retest; S. cerevisiae NALP1/ASC/caspase-1 growth, X-gal OD620, 72 h; 280,000 compounds, 0.61% hits; AID 2071, 2009; inhibition, % at 10 µM; in the data active = inhibition mostly above about 24%, no sharp cut-off; inactive = mostly below about 32%
# tim10-1 inh: growth inhibitors of tim10-1 mutant yeast, primary screen, luminescence, uHTS; S. cerevisiae tim10-1 ts strain growth, BacTiter-Glo, 24 h; inhibition, % at 20 µM; 330,000 compounds, 2.2% hits;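 active = inhibition of at least 40%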;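 note: mutant grown at 25 °C; 0% = DMSO wells with yeast and 100% = wells holding no yeast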
# tim23-1 inh: growth inhibitors of tim23-1 mutant yeast, primary screen, luminescence, uHTS; AID 463212, 2010; 330,000 compounds, 1.3% hits; inhibition, % at 20 µM; S. cerevisiae tim23-1 growth, BacTiter-Glo luminescence, 24 h;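 active = growth inhibition of the mutant yeast at or above 50%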;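 note: temperature-sensitive mutant grown at 25 °C; plate controls were DMSO-treated mutant yeast for no effect and medium wells lacking yeast for full effect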
# PfHsp90 yeast 2: growth inhibition of PfHsp90-expressing yeast, primary screen, antimalarial PfHsp90 inhibitor project, S. cerevisiae, BacTiter-Glo luminescence, single point, set 2; BacTiter-Glo ATP, 48 h; yeast lacking PDR1 and PDR3 efflux regulators; inhibition, % at 9.4 µM; AID 504621, 2011; 310,000 compounds, 0.32% hits;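 active = every replicate shows inhibition above about 80%, whatever the replicate mean, limit read from the data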;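 note: 0% = DMSO neutral controls and 100% = 20 µM radicicol positive controls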
# tim23-1 conf: tim23-1 mutant yeast growth inhibitors, confirmation, luminescence, single concentration | shares compounds with tim23-1 inh | S. cerevisiae tim23-1 growth, BacTiter-Glo luminescence, 24 h | inhibition, % at 20 µM | 4,400 compounds, 83% hits | AID 463218, 2010;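 active = inhibition above about 39% in either of two replicate wells at 20 µM, limit read from the data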;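 note: temperature-sensitive tim23-1 mutant grown at 25 °C; 0% = DMSO wells with yeast and 100% = medium wells without yeast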
# Numbers without * were called inactive; . = no result given.
SMILES,TIM10 inh,NLRP3 yeast inh,NALP1 yeast inh,tim10-1 inh,tim23-1 inh,PfHsp90 yeast 2,tim23-1 conf
Oc1ccccc1N=N/C(=N/Nc1ccccc1O)c1ccccc1,8,18,.,-2,-1,19,.
CCN(CC)CCCN(C(=O)c1ccc(F)cc1)c1nc(-c2ccc(OC)cc2)cs1,11,32,15,8,10,21,.
CCCCn1c(N)c(N(CC(C)C)C(=O)C2CCN(S(=O)(=O)c3ccc(Cl)cc3)CC2)c(=O)[nH]c1=O,7,16,.,22,5,13,.
COc1cc(/C=C/c2ccc(O)cc2)cc(OC)c1,19,-14,8,26,51*,21,28
Cc1ccc(NC(=S)NNC(=S)NC2CCCCC2)cc1,18,8,-11,31,1,-34,.
O=C(OCc1ccc(F)cc1)c1cc(=O)c2ccccc2o1,12,6,10,6,94*,-38,26
FC(F)(F)c1cc(Nc2ccccc2)nc(-c2ccccn2)n1,35,37,26,22,51*,9,34
CCN(Cc1ccccc1)C(=O)c1ccc(C)c(S(=O)(=O)N2CCCCC2)c1,15,17,.,23,50*,-7,38
Oc1ccc(C2C[C@H]3CC[C@@H]2C3)cc1O (stereo not given in full),26,2,27,17,52*,-60,25
N/C(=N\OC(=O)Nc1ccccc1)c1ncc(C(F)(F)F)cc1Cl,25,-1,-2,26,45,-4,.
Nc1c(N(Cc2ccco2)C(=O)c2ccc(Cl)cc2)c(=O)[nH]c(=O)n1Cc1ccccc1,16,20,.,0,60*,.,66*
O=[N+]([O-])c1cnc2ccccc2c1,0,-13,28,14,17,-10,.
COc1ccc(NC(=S)NCCSc2ccc(Cl)cc2)c(OC)c1,32,11,18,34,50*,-18,42*
CCC(C)n1c(=O)c(C(=O)Nc2ccccc2S(N)(=O)=O)c(O)c2ccccc21 (stereo not given),38,24,15,33,54*,-12,35
O=C1CC2(CCN(C(=O)c3cccc(Br)c3)CC2)Oc2ccccc21,6,21,.,20,21,12,.
Cn1cncc1C#Cc1c(C=O)n(C)c2ccccc12,39,25,.,37,67*,18,62*
Cc1cccc(N2CCc3c2nc2ccc(Br)cc2c3N)c1,28,37,10,32,76*,3,63*
CC(=O)n1cc(Nc2ccc([N+](=O)[O-])cc2)c2ccccc21,-20,7,8,4,-19,-6,.
CC1Cc2ccccc2N1C(=O)COC(=O)c1ccc([N+](=O)[O-])o1 (stereo not given),34,11,.,34,57*,-10,48*
COc1ccc(N2CCN(C(=S)NC(=O)c3cccs3)CC2)c([N+](=O)[O-])c1,19,17,-1,35,53*,-44,46*
CCOC(=O)[C@H]1[C@H]2COc3ccc(OC)cc3[C@H]2N2C(=O)CNC(=O)[C@@]12C,7,8,.,-5,-2,33,.
C=CCN=c1scc(-c2ccco2)n1/N=C/c1ccc(O)c(O)c1O,-6,15,-5,-10,64*,15,62*
COC(=O)c1ccc(-c2ccc(C(c3c(C)[nH][nH]c3=O)c3c(C)[nH][nH]c3=O)o2)cc1,-6,12,19,0,57*,7,37*
COc1ccc([C@H]2CC(=O)C=C(c3cccc(Cl)c3)C2)cc1,28,25,.,28,51*,-46,46*
O=C(Nc1cn(-c2ccccc2)nc1-c1cccs1)c1ccco1,5,1,1,34,58*,-10,47*
SMILES,TIM10 inh,NLRP3 yeast inh,NALP1 yeast inh,tim10-1 inh,tim23-1 inh,PfHsp90 yeast 2,tim23-1 conf
O=C(/C(=N\O)n1cncn1)c1ccc(Cl)cc1Cl,18,3,27,-6,-2,11,.
Nc1ccc(N=Nc2ccccc2)c2cccnc12,21,44,26,36,59*,-42,51*
Cc1ccc(Sc2ccc(CO)cc2[N+](=O)[O-])cc1,30,20,2,32,53*,-4,52*
O=C(COC(=O)c1nc(Cl)c(Cl)c(Cl)c1Cl)NCc1ccccc1,31,-15,.,36,59*,.,58*
CCOc1cc2c(C#N)c(N3CCCC3)nc(N)c2c(N)n1,0,0,.,1,18,4,.
O=C(/C=C/c1cccc([N+](=O)[O-])c1)NCc1ccccc1,11,17,-23,6,11,12,.
O=C(N/N=C/c1ccc[nH]1)c1ccccc1OCc1ccccc1Cl,18,13,6,28,45,0,.
Cc1[nH][nH]c(=O)c1C(c1ccc(-c2cccc(C(=O)O)c2)o1)c1c(C)[nH][nH]c1=O,6,2,-18,8,12,26,.
Clc1cc2cccnc2c2ncccc12,14,21,.,9,65*,3,39
O=C(CC(=O)c1ccccc1O)c1cccc(F)c1,-5,32,-3,7,34,-98,.
O=C(Nc1cccc(Cl)c1Cl)C1CCN(C(=O)c2cccs2)CC1,-15,38,21,5,9,2,.
Cc1nn(C(C)C)c(C)c1CN1CCC(C(=O)Nc2cccc(-c3cccc(F)c3)c2)CC1,10,-3,3,2,9,-18,.
CC(C)(C)NC(=O)COC(=O)c1ccc2c(c1)C(=O)N(Cc1ccco1)C2=O,18,0,16,8,20,33,.
CCC(=O)Nc1ccc(C(=O)COC(=O)c2sc(C)nc2C)cc1,6,18,.,-4,17,1,.
Nn1c(SCc2ccc(Br)cc2)nnc1-c1ccncc1,7,16,8,-16,15,8,.
COc1ccc(C2CC(=O)C(C=NCCN3CCNCC3)=C(O)C2)cc1OC (stereo not given),.,.,-8,.,.,.,.
O=[N+]([O-])c1ccc(CNc2cccc(Cl)c2)s1,23,22,10,23,57*,-10,56*
NC(=O)CSc1nnnn1-c1cccc(Cl)c1,12,10,19,8,6,24,.
CC1=CC(C)(C)N(C(=O)c2ccc(F)cc2)c2cc3c(cc21)OCO3,39,14,28,35,54*,-1,44*
Cc1cccc(C2=NN(c3ccc(Br)cc3)[C@@H](C(=O)N3CCOC3=O)[C@@H]2C)c1,15,.,.,27,51*,-12,31

# Screens as filed in PubChem.
